Test systems include DU-145 prostate; K-562 leukemia; MALME-3M melanoma; MDA-MB-231 breast; RXF 393 renal; SF-268 CNS; SF-295 CNS; SF-539 CNS; UACC-257 melanoma; M14 melanoma.
What all share (test): NCI-60 one-dose screen, 48 h (100 = growth as untreated, 0 = no growth, -100 = all killed)
What all share (conditions): 10 µM unless noted

Compounds without any hit were thinned out: in the full panel of roughly 83,000, 20% have a hit.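 Interpretation: 100, growth as untreated; towards 0, rising growth inhibition; 0, no net growth; 0 to -100, cell death. Compounds scoring below 10 were considered active.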 Values without a mark were called inactive. Active and inactive are the calls of the source.

Turning to `COc1ncc(F)c(OC)n1`, the growth in the assay with DU-145 prostate is 110%; with K-562 leukemia, 100%; with MALME-3M melanoma, 103%; with MDA-MB-231 breast it was 115%; in the assay on RXF 393 renal, 105%; in the assay with SF-268 CNS, 104%. Also, the growth with SF-295 CNS was 97.7%; in the assay with SF-539 CNS, 107%; in the assay with UACC-257 melanoma, 101%; in the assay with M14 melanoma, 102%.
As to `CC1=CN2C(=NC3=C(CCCC/C3=C\c3ccccc3)C2c2ccccc2)S1` (configuration not stated), the growth with DU-145 prostate is 108%; in the assay on K-562 leukemia, 98.2%; in the assay with MALME-3M melanoma, 89%; in the assay on MDA-MB-231 breast, 103%; in the assay with SF-268 CNS it was 96.9%; in the assay on SF-295 CNS, 79.1%. The growth with SF-539 CNS was 92.3%; with M14 melanoma, 107%.
For `CC(=O)OC[C@H](O)[C@@]1(O)CC[C@H]2[C@@H]3CCC4=CC(=O)CC[C@]4(C)[C@H]3[C@@H](O)C[C@@]21C`, the growth was 93.7% in the assay with DU-145 prostate; 89.5% in the assay on K-562 leukemia; 95.8% with MALME-3M melanoma; 134% in the assay on RXF 393 renal; 97.1% in the assay with SF-268 CNS; 111% in the assay with SF-295 CNS. The growth in the assay with SF-539 CNS was 100%; in the assay on UACC-257 melanoma it was 110%; in the assay on M14 melanoma it was 104%.
For the compound `CN1CCN(CCCn2c3c(sc4ncccc43)c(=O)n3nnc(-c4ccccc4)c23)CC1`, the growth with DU-145 prostate was -18.2% (active); with K-562 leukemia, 1.27% (active); in the assay on MDA-MB-231 breast it was -83.5% (active); in the assay on RXF 393 renal it was 75.3%; with SF-268 CNS it was 91%; in the assay on SF-295 CNS, 98.6%. For the same compound, the growth in the assay on SF-539 CNS is -96% (active); in the assay on UACC-257 melanoma it was 99.2%; in the assay with M14 melanoma, 78.4%.
For `Oc1ccc2ccccc2c1C1NN=C(c2ccccc2)S1` (configuration not stated), the growth is 21.1% in the assay with DU-145 prostate; 18.6% in the assay on K-562 leukemia; 38.7% with MDA-MB-231 breast; 67% in the assay on RXF 393 renal; 20.9% in the assay with SF-268 CNS; -8.68% (active) with SF-295 CNS. Moreover, the growth with SF-539 CNS was 12%; with UACC-257 melanoma it was -6.81% (active); with M14 melanoma, -8.91% (active).
As for `CCN1CCN(C(=S)SCC(=O)Nc2nc3ccc(OC)cc3s2)CC1`, the growth with DU-145 prostate is 106%; in the assay with K-562 leukemia, 91.8%; in the assay on MDA-MB-231 breast, 98%; with RXF 393 renal, 92.5%; with SF-268 CNS, 92.5%; in the assay on SF-295 CNS, 121%. For the same compound, the growth is 109% in the assay on SF-539 CNS, 117% with UACC-257 melanoma and 112% in the assay on M14 melanoma.
Turning to `Clc1ccc(Nc2ccnc(N3CCN(c4ccnc5cc(Cl)ccc45)CC3)n2)cc1`, the growth in the assay on DU-145 prostate is 78.2%; with K-562 leukemia, 15.7%; with MDA-MB-231 breast it was 33.8%; with RXF 393 renal, 62.6%; with SF-268 CNS, 57.3%; with SF-295 CNS, 18.8%. For the same compound, the growth with SF-539 CNS is 62.2%; in the assay on UACC-257 melanoma, 81.7%; in the assay with M14 melanoma, 33.7%.
As for `COc1ccc(/C=C(\C#N)c2ccc(OC)cc2)cc1`, the growth in the assay on DU-145 prostate was 72.3%; in the assay with K-562 leukemia it was 20.1%; in the assay on MDA-MB-231 breast, 72.8%; in the assay with RXF 393 renal it was 65.3%; with SF-268 CNS it was 78.4%; in the assay with SF-295 CNS, 47%. Also, the growth in the assay on SF-539 CNS is 79.7%; in the assay on UACC-257 melanoma it was 83.8%; in the assay with M14 melanoma, 61.9%.
Consider `C=C(C)COC(=O)c1ccccc1C(=O)OCC1(C)CO1` (configuration not stated), for which the growth with DU-145 prostate is 104%; in the assay with K-562 leukemia, 110%; in the assay on MDA-MB-231 breast it was 103%; in the assay on RXF 393 renal it was 117%; with SF-268 CNS, 93.6%; with SF-295 CNS, 91.9%. Moreover, the growth in the assay with SF-539 CNS was 101%; in the assay on UACC-257 melanoma it was 101%; in the assay with M14 melanoma, 96.5%.
For `CC(=O)c1cc(C)c(OC(=O)c2ccccc2)c(C)c1`, the growth was 102% with DU-145 prostate; 85.7% in the assay with K-562 leukemia; 94.6% in the assay with MDA-MB-231 breast; 98.9% in the assay on RXF 393 renal; 107% with SF-268 CNS; 107% in the assay on SF-295 CNS. Besides, the growth in the assay on SF-539 CNS is 100%; in the assay with M14 melanoma, 105%.
In the case of `COc1ccc(CSc2nc3cc(OC)c(OC)cc3c(=O)n2-c2ccc(Cl)cc2)cc1`, the growth in the assay on DU-145 prostate is 109%; in the assay with K-562 leukemia it was 93%; with MALME-3M melanoma it was 107%; in the assay with MDA-MB-231 breast it was 99.9%; in the assay with SF-268 CNS it was 101%; in the assay with SF-539 CNS, 95.9%. The growth in the assay on M14 melanoma is 106%.
`NC(=S)N/N=C1\c2ccccc2-c2c(F)c(F)c(F)c(F)c21`: the growth with DU-145 prostate is 81.7%; with K-562 leukemia it was 9.46% (active); in the assay on MALME-3M melanoma, 73.6%; in the assay on RXF 393 renal, 123%; in the assay with SF-268 CNS, 85.3%; with SF-295 CNS, 99.5%. The figures for the growth in the assay on SF-539 CNS, with UACC-257 melanoma and in the assay on M14 melanoma were 96.1%, 23.1% and 70.2%, respectively.
`Cc1ccc(S(=O)(=O)N(c2ccc(Cl)cc2)c2ccc(Br)cc2C(=O)O)cc1`: the growth was 117% in the assay on DU-145 prostate; 107% in the assay on K-562 leukemia; 119% in the assay on MDA-MB-231 breast; 100% in the assay with RXF 393 renal; 111% in the assay with SF-268 CNS; 112% in the assay with SF-295 CNS. Moreover, the growth in the assay with SF-539 CNS is 102%; in the assay on UACC-257 melanoma it was 101%; with M14 melanoma, 117%.
Take `Clc1nc(-c2ccccn2)nc2sc3c(c12)CCCCCC3`: the growth in the assay on DU-145 prostate was 22.6%; in the assay on K-562 leukemia, 79.8%; with MALME-3M melanoma, 94.2%; in the assay with MDA-MB-231 breast, 117%; in the assay with SF-268 CNS, 94.6%; with SF-539 CNS, 97.3%. In addition, the growth in the assay with M14 melanoma was 86.8%.
`O=c1nc(NO)[nH]c(=O)n1Cc1ccc(F)cc1`: the growth with DU-145 prostate is 114%; in the assay on K-562 leukemia, 98.1%; with MALME-3M melanoma, 103%; in the assay on MDA-MB-231 breast, 122%; in the assay on SF-268 CNS it was 104%; in the assay on SF-539 CNS, 102%. Also, in the assay with M14 melanoma, the growth is 107%.
For `NC(=O)c1cc(I)ccc1NC(=O)COc1ccc(Cl)cc1Cl`, the growth with DU-145 prostate was 111%; with K-562 leukemia it was 31.5%; with MDA-MB-231 breast, 107%; in the assay with RXF 393 renal, 99.3%; in the assay with SF-268 CNS, 97.5%; in the assay on SF-295 CNS, 90.2%. Further, the growth in the assay with SF-539 CNS was 97%; in the assay with UACC-257 melanoma, 89.6%; in the assay on M14 melanoma it was 81.5%.
